Growth data for 39 molecules are collected here from PubChem BioAssay (NCI).

The structures appear in SMILES notation. About 83,000 compounds went through this panel and 20% of them were active in at least one assay; those are over-represented in the sample as a whole.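 The endpoint reported here, percent growth, reads 100 for growth as untreated, 0 for no net growth and -100 for all cells dead.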 A number with no mark means an inactive call. Calls of active or inactive are those of the source. Rule for the calls: active = growth percent below 10; inactive = the rest.

This assay has as its system MDA-MB-468 breast. Nature of the assay: NCI-60 one-dose screen, 48 h (100 = growth as untreated, 0 = no growth, -100 = all killed). Conditions: 10 µM unless noted.
Regarding `NC(=S)c1csc(CCNC(=O)c2ccccc2)n1`, the growth was 109%.

`O=C1N=c2cc3c(cc2=C/C1=C/c1sc(=S)n(CCc2ccc(O)cc2)c1O)OCCO3`: the growth is 42.5%.

For the molecule `Cn1ncc(Cl)c1-c1cc(C(=O)N[C@H](CN)Cc2cccc(F)c2)sc1Cl`, the growth is -62.5% (active).

As for `c1ccc(CP(Cc2ccccc2)c2ccccc2)cc1`, the growth was 98.6%.

Regarding `O=C(CCCl)OCCOc1ccccc1`, the growth is 107%.

For the molecule `C/C(=N/O)c1ccc(F)cc1`, the growth is 75%.

Consider `Cc1nn(-c2ccccc2)c2nc(Cl)c(C=O)c(-c3ccccc3)c12`, for which the growth was 94.7%.

As to `COc1ccc(NC(=O)c2cccc(C3CCc4c(cc(OC)c(OC)c4OC)O3)c2)cc1` (centres undefined), the growth was 22%.

Turning to `COc1ccccc1Nc1nc2c(s1)C1=CC[C@H]3[C@@H]4CC[C@H]([C@H](C)CCCC(C)C)[C@@]4(C)CC[C@@H]3[C@@]1(C)CC2`, the growth was 113%.

`Nc1c(C(=O)c2ccc(F)cc2)sc2nc3c(cc12)CCCC3`: the growth was 59.9%.

With `COc1cc(-c2nc3occn3c2-c2ccnc(NCCNS(=O)(=O)c3ccc(Cl)cc3)n2)ccc1F`, the growth is 63.1%.

Regarding `O=C(c1ccncc1)N1N=C(c2ccc(Cl)cc2)C[C@H]1c1cn(-c2ccccc2)nc1-c1ccccc1`, the growth was 88.5%.

Regarding `Oc1c(Cl)cc(Cl)cc1C(c1cc(Cl)cc(Cl)c1O)C(Cl)(Cl)Cl`, the growth is -30.5% (active).

For the molecule `COc1ccc(-c2cc(-c3cccnc3)nc3sc4c(=O)[nH]c(-c5ccc(Cl)cc5)nc4c23)cc1OC`, the growth was 97.8%.

As for `CC1(CO)CCCC12OCCO2` (centres undefined), the growth was 102%.

Regarding `O=C(N/N=C1\c2ccccc2-c2cccc(C(=O)O)c21)c1ccc(O)cc1`, the growth was 90.8%.

Turning to `O=C(Cc1ccccc1Nc1c(Cl)cccc1Cl)NN1C(=O)/C(=C/c2ccc(Br)cc2)SC1=S`, the growth is 97%.

In the case of `C/C(=C(/C)C1CC1CCN(C(=O)c1ccc([N+](=O)[O-])cc1)S(=O)(=O)c1ccc(C)cc1)C1CCCCC1` (centres undefined), the growth is 82.5%.

For the molecule `O=Nc1c(-c2cccc([N+](=O)[O-])c2)nc2ncccn12`, the growth was 17.4%.

Turning to `Oc1ccc(OCCOc2ccc(O)cc2)cc1`, the growth is 94.6%.

Turning to `CC(CN1CCCCC1)C(=O)c1ccccc1` (centres undefined), the growth was 105%.

As to `CS(=O)(=O)c1nccc(-c2c(-c3ccc(OCCc4ccccc4)cc3)nc3sccn23)n1`, the growth is -81.5% (active).

As for `CCOC(=O)NC(=S)n1oc(=O)c2ccccc21`, the growth was 106%.

As to `CCC(C)(C)C(=O)O[C@H]1C[C@@H](C)C=C2C=C[C@H](C)[C@H](CC[C@@H]3CC(SCCN)CC(=O)O3)[C@H]21` (some centres undefined), the growth is 90.3%.

`Cc1cccc(NC(=O)CSc2nc3ccc([N+](=O)[O-])cc3[nH]2)c1`: the growth was 48.6%.

As for `CC(C)CCC[C@@H](C)C1CCC2C3CCC4=C/C(=N/OCCN(C)C)CC[C@]4(C)C3CC[C@@]21C` (some centres undefined), the growth was 87.3%.

In the case of `CNC(=O)c1ccccc1Oc1nc(Nc2cc(OC)c(OC)c(OC)c2)ncc1Br`, the growth is 49.6%.

As to `CC/C(=C/c1c(O)cccc1OC)c1ccc2c(OC)cccc2[o+]1`, the growth is 95.1%.

On to `COc1cc(NC(=O)Nc2cnc(Nc3ccc(N4CCOCC4)cc3)nc2Oc2ccc(F)cc2)cc(OC)c1`, for which the growth is 95.5%.

`CCc1c2cc(Cl)ccc2n2cc(Cc3ccccc3)[nH]c(=O)c12`: the growth is 115%.

For `CCCCCCCCCCC/C=C\C[C@H](O)C/C=C1/C(=O)C=C[C@@H]1C/C=C\CCCC(=O)OC`, the growth was -46.3% (active).

With `C=C1C(=O)O[C@H]2[C@H](O)[C@@H](C)CCC/C(C)=C/CC[C@@]3(C)O[C@@H]3C[C@@H]12`, the growth was 61.4%.

As for `Nc1c(CNCc2nnn(Cc3ccccc3)c2N)nnn1Cc1ccccc1`, the growth is 100%.

On to `Cc1ccc(/C=C2\COc3ccc(O)cc3C2=O)cc1`, for which the growth is 91.4%.

Regarding `c1ccc(Cn2cnc3ccc(-c4nc(-c5ccc6c(c5)ncn6C5CCCCC5)cn5ccnc45)cc32)cc1`, the growth was -35.7% (active).

As to `CN(C)c1ccc(Cc2ccc(N(C)C)cc2Cl)c(Cl)c1`, the growth is 88.7%.

For `c1csc(C2=NN3C(C2)c2ccccc2OC3c2ccncc2)c1` (centres undefined), the growth is 103%.

As to `COc1ccc(C2C=C(c3ccc(OC)c(OC)c3)N=C3SC=C(C)N32)c(Br)c1` (centres undefined), the growth was 95.9%.

Consider `O=C1CCCC=CC[C@H]2C=C(Cl)C(=O)C2=CC[C@H](CCCCC(F)(F)F)OC(=O)CCCC=CC[C@H]2C=C(Cl)C(=O)C2=CC[C@H](CCCCC(F)(F)F)OC(=O)CCCC=CC[C@H]2C=C(Cl)C(=O)C2=CC[C@H](CCCCC(F)(F)F)O1`, for which the growth is 59.9% [6.25 µM].
